This note sets out measurements from ChEMBL document CHEMBL3988442, “University of Dundee, Small-Polar-MMV Screening Library” (2021).

Structures are written as SMILES.

For the assay, the target named is AMP-activated protein kinase, AMPK (Homo sapiens) (UniProt P54646+O43741+P54619+Q9UGJ0+Q9Y478+Q13131+Q9UGI9). Kind of assay: AMP-dependent Kinase enzyme assay. An in vitro enzyme assay that detects ADP turnover that is directly proportional to AMPK activity. This uses naive AMPK that is activated during the assay with MK-8722. Conditions: 30 µM. The arrangement: scale not given: direction of the effect not stated beside the values. Format: functional.
`COc1cc(CNc2cnn(C)c2)cc2c1OCCO2`: the Percent Effect is -22.5%. The figure for `CCOCC1CN(S(C)(=O)=O)Cc2ncn(CC3CC3)c21` (stereo not given) is -8.53%; for `COc1ccc(C(=O)Nc2cnn(CC(=O)NC3CCCC3)c2)c(O)c1` it is -8.3%. In the case of `COCC(=O)N1CCCC1c1ccnc(Nc2cnccn2)n1` (stereo not given) it was 9.2%; in that of `Cn1cnc2c1CCN(CCCOc1ccc(C#N)cc1)C2`, -0.357%. Turning to `COCCN1CCC(NCc2cccc(F)c2)C1` (stereo not given), the Percent Effect is -4.27%. The figure for `Cc1nc(CCN(C)C(=O)C2COc3ccccc3C2)no1` (stereo not given) is -6.34%; for `COCC1CC2(CCN(C(=O)c3cccc(C)c3)CC2)CO1` (stereo not given) it is 3.05%; for `CC(C)CC(=O)N1CCCn2cnc(CN3CCCC3=O)c2C1` it is -0.875%. The figure for `Cc1nc(C)n(CC2CCCN(Cc3nc(C4CC4)no3)C2)n1` (stereo not given) is -9.55%. In the case of `COc1cccc([C@@H]2CN(C(=O)c3ccc(C)cc3O)C[C@H]2C(=O)O)c1` it was -1.7%; in that of `Nc1nc(CN2CCCC(Cn3cncn3)C2)nc2ccccc12` (stereo not given), -3.95%; in that of `O=C1C(NS(=O)(=O)c2cc(F)cc(F)c2)CCN1Cc1ccccc1` (stereo not given), -1.14%. In the case of `CCCc1nc(N2Cc3cnn(Cc4ccc(F)cc4)c3C2)no1`, the Percent Effect was 7.03%. In the case of `COc1cc(N2C[C@H]3OCC[C@H]3[C@H](C(=O)NC3CC3)C2)ncn1` it was -1.57%. In the case of `CCN(Cc1cccc(Cl)c1)Cc1nc2c(cnn2C)c(=O)[nH]1` it was 3.13%; in that of `CC(C)c1ccc(OCn2ccc(C(=O)N3CCCC3)n2)cc1`, 1.81%.

As for `CCc1cc(NC2CCN(S(C)(=O)=O)CC2)n2nc(C)c(C)c2n1`, the Percent Effect was 4.89%. The figure for `COc1c(CNCC(c2cccc(F)c2)N(C)C)c(C(C)C)nn1C` (stereo not given) is -2.29%. The figure for `Cc1ccccc1C(=O)NCc1ccc(N2CCNC(=O)C2)c(F)c1` is -2.71%.
